The values that follow come from PubChem BioAssay (NCI).

Assay [1] in a line: NCI Yeast Anticancer Drug Screen. Data for the rad50 strain (AID 155).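 Further: 0% = growth of vehicle-only cultures of the same strain.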 The following applies: S. cerevisiae rad50 strain growth inhibition; at 50.0 µM; hits give high values. Put shortly:
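Genetically altered yeast (DNA repair pathway); compound treatment; growth inhibition vs vehicle ctrl.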

Assay [2] is described as follows: NCI Yeast Anticancer Drug Screen. Data for the mec2-1 strain (AID 157). The following applies: S. cerevisiae mec2-1 strain, at 50.0 µM, hits give high values. The procedure, abridged:
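Cells of the genetically defined mec2-1 yeast strain are incubated with test compound. Inhibition of growth is calculated against vehicle-treated controls.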

Assay [3] can be described thus: NCI Yeast Anticancer Drug Screen. Data for the sgs1 mgt1 strain (AID 161).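 Further: 0% = growth of cultures given vehicle only.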 Conditions: S. cerevisiae sgs1 mgt1 strain, at 50.0 µM, hits give high values. The procedure, abridged:
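Mutant yeast exposed to compound; growth scored against vehicle-only wells.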

The nature of assay [4]: NCI Yeast Anticancer Drug Screen. Data for the cln2 rad14 strain (AID 165).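 Further: 0% = growth equal to vehicle treated cultures.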 Conditions: S. cerevisiae cln2 rad14 strain, at 50.0 µM, hits give high values. Put shortly: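 The screen exposed genetically defined yeast (cln2 rad14) to test compounds and scored growth inhibition relative to vehicle-treated controls.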
Assay [5] can be described thus: NCI Yeast Anticancer Drug Screen. Data for the bub3 strain (AID 167). The following applies: S. cerevisiae bub3 mutant strain, at 50.0 µM, hits give high values. Put shortly: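 Yeast carrying a defined mutation is treated with each compound, and growth is compared with that of vehicle-exposed cells to give inhibition.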
The nature of assay [6]: NCI Yeast Anticancer Drug Screen. Data for the mlh1 rad18 strain (AID 175). Conditions: S. cerevisiae mlh1 rad18 strain growth inhibition; at 50.0 µM; hits give high values. The procedure, abridged:
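Compound-treated yeast growth, normalised to vehicle controls. Strain bears defined DNA repair mutations.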

About 79,000 compounds went through this panel and 15% of them were active in at least one assay; those are over-represented in the sample as a whole. A number with no mark means an inactive call. Calls of active or inactive are those of the source. No stated cut-off is given here; in the data, active means growth inhibition above about 70%; inactive means the rest.

For `CC(=O)/C=C/C=C/c1ccco1`, the growth inhibition was -0.85% in assay [1]; 1.3% in assay [2]; 9.15% in assay [3]; -9.7% in assay [4]; 10.4% in assay [5]; 11.6% in assay [6].

In the case of `Cc1cccc(CC(CC(=O)O)C(=O)O)c1` (stereo unspecified), the growth inhibition in assay [1] was 4.85%; in assay [2] it was 9.45%; in assay [3], -1.85%; in assay [4] it was 11.6%; in assay [5], -2.45%; in assay [6] it was 1.4%.

As for `N#CC1(c2ccccc2)C(c2ccccc2)=C1c1ccccc1`, the growth inhibition in assay [1] is 1.75%; in assay [2], 5.15%; in assay [3], 2.25%; in assay [4], -4.55%; in assay [5], 8.7%; in assay [6] it was -8.95%.

With `O=CC(CO)CC(C=O)n1cnc2c(=O)[nH]cnc21` (stereo unspecified), the growth inhibition was -11.2% in assay [1]; -16.1% in assay [2]; -15.2% in assay [3]; 2.55% in assay [4]; -9.45% in assay [5]; 1.95% in assay [6].

Consider `CC(c1ccccc1)N1OC1(c1ccccc1)c1ccccc1` (stereo unspecified), for which the growth inhibition was 41.5% in assay [1]; 50.4% in assay [2]; 57.8% in assay [3]; 22.9% in assay [4]; 30.6% in assay [5]; 90.1% (active) in assay [6].

Turning to `CNC(=S)C(N)CCCC1NC(=S)N(C)C1=O` (stereo unspecified), the growth inhibition in assay [1] was 7%; in assay [2], 6.8%; in assay [3] it was -21.9%; in assay [4], 16.7%; in assay [5] it was 8.95%; in assay [6] it was 0.7%.

As to `CS(=O)(=O)C(c1nc2n(c1O)C(=N)N=N2)c1nc2n(c1O)C(=N)N=N2` (stereo unspecified), the growth inhibition in assay [1] was -3.2%; in assay [2] it was 12.1%; in assay [3] it was -6.15%; in assay [4], -17.1%; in assay [5], -5.2%; in assay [6], 9.8%.

Take `COc1c(-c2ccc(F)cc2)oc2c(CC(=O)O)cccc2c1=O`: the growth inhibition in assay [1] was -0.35%; in assay [2] it was -19.2%; in assay [3], -27.1%; in assay [4], 3.2%; in assay [5], -7.6%; in assay [6], -26.5%.

`CCOC=C(C(=O)OCC)C(=O)OCC`: the growth inhibition is 22.1% in assay [1]; -7.45% in assay [2]; -6.5% in assay [3]; -1% in assay [4]; -10.6% in assay [5]; 15.6% in assay [6].

Consider `O=C1CN(N2C(=O)CSC2C23CC4CC(CC(C4)C2)C3)C(=O)CN1c1ccccc1` (stereo unspecified), for which the growth inhibition is 7.2% in assay [1]; 2.1% in assay [2]; 13% in assay [3]; 24.8% in assay [4]; -2.6% in assay [5]; 12.8% in assay [6].

Turning to `O=C(O)Cn1cc(I)c(=O)c(I)c1`, the growth inhibition is -40.4% in assay [1]; -43.7% in assay [2]; -7.2% in assay [3]; 3.15% in assay [4]; -10.3% in assay [5]; -28% in assay [6].

Turning to `CCOC(=O)CC1CC(CN)(C(=O)OCC)CO1` (stereo unspecified), the growth inhibition in assay [1] is -21.6%; in assay [2], 12.2%; in assay [3] it was -6.9%; in assay [4] it was 3.65%; in assay [5], -0.4%; in assay [6], -22.9%.

As to `O=c1[nH]c(=O)n(COCCO)cc1-c1ccccc1`, the growth inhibition was -8.75% in assay [1]; -5.65% in assay [2]; 1.9% in assay [3]; 5.75% in assay [4]; -1.25% in assay [5]; -2.9% in assay [6].

In the case of `CCCn1c(CC)nc([N+](=O)[O-])c1Sc1ncn[nH]1`, the growth inhibition in assay [1] was -14.7%; in assay [2] it was -23.1%; in assay [3], -7.1%; in assay [4], 9.1%; in assay [5], -5.6%; in assay [6] it was -11.5%.

For `CCN(CCC#N)c1cccc(C)c1`, the growth inhibition was -12.2% in assay [1]; 1.6% in assay [2]; -5.75% in assay [3]; 9.8% in assay [4]; -16.8% in assay [5]; -7.55% in assay [6].

With `OCCC1=CCC1`, the growth inhibition was 3.05% in assay [1]; 20.9% in assay [2]; -3.35% in assay [3]; 29.6% in assay [4]; 4.95% in assay [5]; 5.4% in assay [6].

Take `c1ccc2nc3ccccc3cc2c1`: the growth inhibition in assay [1] was 2.7%; in assay [2], 19.6%; in assay [3], 27.1%; in assay [4], 27.8%; in assay [5] it was 3.1%; in assay [6] it was 5.95%.

As to `CC(=O)C(C)(C)Cc1cc(C(C)(C)CC=O)on1`, the growth inhibition in assay [1] was -2.25%; in assay [2] it was -0.8%; in assay [3], -12.4%; in assay [4] it was 5.35%; in assay [5], 29.1%; in assay [6], 4.95%.

In the case of `CN(CCNC(=O)NCCCCCCNC(=O)NCCN(C)c1ccccc1)c1ccccc1`, the growth inhibition in assay [1] was -6%; in assay [2], -44%; in assay [3], -6.7%; in assay [4], -33.2%; in assay [5], 3.45%; in assay [6] it was -5.05%.

In the case of `O=C(Nc1cccc(Cl)c1Cl)Oc1ccc(Cl)cc1C(=O)c1ccccc1`, the growth inhibition is -7.8% in assay [1]; -1% in assay [2]; -17.1% in assay [3]; 4.5% in assay [4]; -12.9% in assay [5]; -27.4% in assay [6].

As to `O=c1oc2ccccc2c(O)c1C(c1cccc(C(c2c(O)c3ccccc3oc2=O)c2c(O)c3ccccc3oc2=O)c1)c1c(O)c2ccccc2oc1=O`, the growth inhibition in assay [1] is 26.6%; in assay [2], 37.5%; in assay [3], -2.7%; in assay [4] it was -17.6%; in assay [5], -5.3%; in assay [6], 67.8%.
